Source: PubChem BioAssay (NCATS)
Inconclusive results are not listed. A call without a number means that no potency is given here. Activity calls are given as the source filed them. Calls come from the whole dose curve; tested in HEK293 reporter line.

Experiment: qHTS for Inhibitors of the Functional Ribonucleoprotein Complex (vRNP) of Lassa (LASV) Arenavirus: LASV Primary Screen - GLuc reporter signal (AID 1347082); note: nearly all actives have a fitted effect of over 60% in size
Conditions: LASV minigenome vRNP, Gaussia luciferase reporter; series mostly up to 57.5 µM
Potency is the fitted concentration of half-maximal effect.

| SMILES | Potency |
| --- | --- |
| O=C1[C@H](Cc2ccc(O)cc2)N2C(=O)CCN(C(=O)NCc3ccccc3)[C@H]2CN1Cc1cccc2ccccc12 | 19.3 µM (active) |
| Cc1cnc(Nc2ccc(F)cc2Cl)nc1-c1c[nH]c(C(=O)N[C@H](CO)c2cccc(Cl)c2)c1 | 19.3 µM (active) |
| Cc1nn(Cc2ccccc2Cl)c(C)c1CN(C)CC(O)COc1ccc(Cl)cc1 (centres undefined) | inactive |
| COc1c(N2CCNC(C)C2)c(F)cc2c(=O)c(C(=O)O)cn(C3CC3)c12 (centres undefined) | inactive |
| c1ccc2[nH]ccc2c1 | inactive |
| O=C(O)c1ccccn1 | inactive |
| COc1ncnc(NS(=O)(=O)c2ccc(N)cc2)c1OC | inactive |
| C[C@]12C[C@H](O)[C@H]3[C@@H](CCC4=CC(=O)CC[C@@]43C)[C@@H]1CC[C@@H]2C(=O)CO | inactive |
| CC(=O)Oc1cccc(C)c1 | inactive |
| CS(=O)(=O)c1cccc(CNc2nc(Nc3ccc4c(c3)CCC(=O)N4)ncc2C(F)(F)F)c1 | inactive |
| COc1cc(S(N)(=O)=O)cc(C(=O)O)c1OC | inactive |
| CCCN(CCC)c1c([N+](=O)[O-])cc(S(N)(=O)=O)cc1[N+](=O)[O-] | inactive |
| C[C@@H](N)C(=O)O | inactive |
| CC[C@@H](C)[C@H](NC(=O)[C@H](CC1CCCCC1)NC(=O)c1ccno1)C(=O)N1CCC2(CCc3ccccc32)CC1 | inactive |
| O=C(O)c1ccccc1O | inactive |
| Nc1nnnn1-c1ccccc1 | inactive |
| CCN(CC)CCCCNc1nc2cc(Cl)c(Cl)cc2nc1-c1ccc(-c2cccs2)s1 | inactive |
| COc1ncc(-c2ccc3nccc(-c4ccnnc4)c3c2)cc1NS(=O)(=O)c1ccc(F)cc1F | 0.0485 µM (active) |
| O=C1NS(=O)(=O)c2ccccc21 | inactive |
| C[C@H](CN1CCCC1)C(=O)c1ccc(C(F)(F)F)cc1 | inactive |

| SMILES | Potency |
| --- | --- |
| CC(=O)NC(C)c1ccc(Oc2ccc(OC(C)C)cc2)cc1 (centres undefined) | inactive |
| CCCCCCCC(=O)OCC(O)CO (centres undefined) | inactive |
| CCCCOCCOc1nc(-c2ccc(C(=O)O)c(F)c2)sc1C | inactive |
| CC(C)(C(=O)NCC(F)(F)C(F)(F)F)C(=O)N[C@@H]1C(=O)Nc2ccccc2-c2ccccc21 | 24.3 µM (active) |
| CCOC(=O)C(=O)CCCCCCl | inactive |
| O=S(c1cc(Cl)cc(Cl)c1O)c1cc(Cl)cc(Cl)c1O | inactive |
| Cn1c(Nc2ccc(C(F)(F)F)cc2)nc2cc(Oc3ccnc(-c4ncc(C(F)(F)F)[nH]4)c3)ccc21 | 21.7 µM (active) |
| Cc1ccc(-c2ncn(-c3ccc(Nc4nccc(-c5cccc(N6CCOCC6)c5)n4)cc3)n2)cn1 | inactive |
| C[C@H](NC(=O)Cc1cc(F)cc(F)c1)C(=O)N[C@@H]1C(=O)N(C)c2ccccc2-c2ccccc21 | inactive |
| CC(C)CCCC(C)CCCC(C)CCCCC(C)CCCC(C)CCCC(C)C (centres undefined) | inactive |
| Cc1ccc(C(=O)Nc2cccc(C(F)(F)F)c2)cc1-c1ccc2nc(NCCN3CCOCC3)ncc2c1 | 10.9 µM (active) |
| CCN1CCN(c2cc3c(cc2F)c(=O)c(C(=O)O)cn3C2CC2)CC1 | inactive |
| COCCn1c2c([n+](Cc3cnccn3)c1C)C(=O)c1ccccc1C2=O | 0.109 µM (active) |
| S=C(NCc1ccc2c(c1)OCO2)N1CCN(c2ncnc3c2oc2ccccc23)CC1 | inactive |
| C=C1C(=CC=C2CCC[C@]3(C)[C@@H]([C@H](C)C=C[C@H](C)C(C)C)CC[C@@H]23)C[C@@H](O)C[C@@H]1O | inactive |
| CNC(=O)c1ccc(N2C(=S)N(c3ccc(C#N)c(C(F)(F)F)c3)C(=O)C2(C)C)cc1F | inactive |
| COc1ccc2c(c1)c1c3n2CCN(C)C3=NCC1 | inactive |
| Cn1c(=O)n(-c2ccc(C(C)(C)C#N)cc2)c2c3cc(-c4cnc5ccccc5c4)ccc3ncc21 | 0.0385 µM (active) |
| CCOc1cc(NC(C)=O)ccc1C(=O)OC | inactive |
